# In the library only some 1% were active in any assay of this set; here they are far more common.
# NPR1 activator: GC-A stimulated cGMP production enhancers – HEK293 GC-A cells, cGMP TR-FRET, EC30 ANP, primary screen | activation, % at 10 µM | 0% at EC30 ANP, 100% saturating ANP | 370,000 tested, 0.14% active | AID 1671463, 2021 | Atrial natriuretic peptide receptor 1 (Homo sapiens), P16066; in the data active = activation above about 40%
# Efflux pump inh: inhibitors of Candida efflux pumps in yeast, primary screen, S. cerevisiae, Nile Red, multiplex. S. cerevisiae Candida pump triplex. inhibition, % at 10 µM. 330,000 tested, 0.44% active. AID 485275, 2010;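 active = plate passing quality check with inhibition over a set limit, or well fluorescence over plate mean plus 4 SD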;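 note: Nile Red retained in pooled yeast measured as flow cytometry median fluorescence; higher means more Nile Red kept so more efflux inhibition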
# H9c2 TAG inh: inhibitors of triacylglycerol accumulation, primary screen, cell-based, uHTS, fluorescence, H9c2; H9c2 cells, Nile Red lipid (TAG) fluorescence; cells loaded with 200 µM oleic acid; inhibition, % at 12.5 µM; 230,000 tested, 0.66% active; AID 651582, 2012;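 active = pattern-corrected inhibition of lipid staining of at least 50% with the nuclear-stain viability signal not falling by more than 50%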
# Bfl-1 A1 inh: caspase 3/7 activation in MEF A1-2A-BIM cells, primary screen, A1 inhibitor project, cell-based, luminescence, HTS. Caspase-Glo 3/7 luminescence, 3 h; percent of clofoctol response, vehicle zero. caspase activation, % (concentration not given with the values). 330,000 tested, 0.066% active. AID 2462, 2010;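 active = over half of replicate activation scores above 10%, or exactly half above 10 with the replicate mean above 10; inconclusive = replicate mean below 10 yet half the replicates above 10; inactive = over half of replicates below 10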
# GC-B act: human GC-B receptor activators, primary screen, HEK293 GC-B cells, cGMP TR-FRET, EC30 CNP; 370,000 tested, 0.11% active; Atrial natriuretic peptide receptor 2 (Homo sapiens), P20594; activation, % at 10 µM; 0% at EC30 CNP, 100% saturating CNP;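 active = activation at 10 µM reaching about 35% in either raw or pattern-adjusted values, limit read from the data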
# HSV augment: enhancers of HSV replication in host cells, fold increase, host cell viability; maximum fold increase; AID 1956, 2009; 220,000 tested, 0.005% active; HSV replication augmentation in cells; in the data active = maximum fold increase above about 1.5; inconclusive = no clear call, values can overlap the other calls; tested in PC3 cells
# H9c2 TAG conf: triacylglycerol accumulation inhibitors, retest, confirmation, cell-based, single concentration, Nile Red fluorescence, H9c2; shares compounds with H9c2 TAG inh; H9c2 lipid accumulation; cells loaded with 200 µM oleic acid; inhibition, % at 12.5 µM; 990 tested, 71% active; AID 651629, 2012;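 active = mean inhibition across replicates of 40% or more; inactive = mean inhibition below 40%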
# A number is an active result; n = inactive; u = inconclusive; x = no result given.
SMILES,NPR1 activator,Efflux pump inh,H9c2 TAG inh,Bfl-1 A1 inh,GC-B act,HSV augment,H9c2 TAG conf
NNC(=O)C1c2ccccc2Oc2ccccc21,n,n,x,n,n,x,x
O=C(Nc1cccc([N+](=O)[O-])c1)NC1CCCCN(Cc2cccc(Cl)c2)C1=O (centres undefined),n,x,x,x,n,x,x
O=C(NCc1ccc2c(c1)OCO2)c1cc(-c2ccccn2)nc2ccccc12,n,n,52.8,n,n,n,n
COc1cc(/C=C2/C(=N)N3C=CSC3=NC2=O)ccc1OCCCOc1ccccc1C,n,n,x,n,n,n,x
C(=N\Nc1nc2ccccc2[nH]1)/C1CCCCC1,n,n,74.1,n,n,n,n
OCCCn1c(C2CCCN2c2nc(-c3ccc(Cl)cc3)cs2)nc2cc(Cl)c(N3CCCCC3)cc21 (centres undefined),n,n,62.1,n,n,n,56.0
COc1ccccc1CNC(=O)NC1CCN(CC(=O)Nc2ccc3c(c2)OCCO3)CC1,n,x,x,x,n,x,x
CCCCCc1cc(=O)oc2c(C(CCN3CCN(c4ccccc4)CC3)c3ccc(N(C)C)cc3)c(OC)cc(OC)c12 (centres undefined),n,x,73,n,n,n,63
O=C(C1CCCN1S(=O)(=O)c1ccc(Br)s1)N1CCc2ccccc2C1 (centres undefined),n,x,x,x,n,x,x
CCN1C(=O)[C@H]2[C@@H](c3ccc(-c4ccccc4)c(OC)c3)N[C@@](CC(C)C)(C(=O)OC)[C@H]2C1=O,n,n,57,n,n,x,40
C[N+]1(C)[C@H]2CC[C@H]1CC(OC(=O)C(O)c1ccccc1)C2 (some centres undefined),n,x,x,x,n,x,x
Cc1ccc(/C=C2\SC(=S)N(c3cccnc3)C2=O)cc1,n,n,n,n,n,n,x
Oc1ccc(C[C@H]2CNC(=S)N2CC2CCCN2C[C@H](Cc2ccc(O)cc2)N2C[C@H](Cc3ccc(O)cc3)N(CC3CCCCC3)C2=S)cc1 (some centres undefined),n,x,75,x,n,x,73
CCOC(=O)/C(C#N)=C\C1=C(N2CCCC2)CC(C)(C)OC1,n,n,n,n,n,n,x
COc1ccc(NC(=O)C2Cc3c(-c4cccc(C(C)=O)c4)ccnc3O2)cc1 (centres undefined),n,x,53.9,x,n,x,n
CCN(C(=O)COC(=O)c1ccc([N+](=O)[O-])o1)c1cccc2ccccc12,n,n,69.4,n,n,x,88.2
Nc1ccccc1C#Cc1ccccc1,n,x,52.6,n,n,n,53.6
Cn1nnnc1Sc1ncnc2scc(-c3ccc(-c4ccccc4)cc3)c12,n,n,59,n,n,x,n
CCNc1nc(SC(C)C(=O)Nc2ccccc2)nc(N(C)C)n1 (centres undefined),n,n,54,n,n,x,n
COc1ccc(-c2nnn3c2Cn2c4ccccc4c(=O)n2[C@@H](C)C3)cc1,n,x,x,x,n,x,x
COCCCNC(=O)C(=O)Nc1ccc2c(c1)N(S(=O)(=O)c1cccs1)CCC2,n,n,54,n,n,x,61
CCN(CC)CCNC(=O)c1cc2cc3ccc(OC)cc3nc2o1,n,n,x,n,n,x,x
Cc1cccc2sc(NC(=O)CN(C)S(=O)(=O)c3ccc(Br)s3)nc12,n,n,52,n,n,n,n
COc1ccc(C(CCN2CCN(c3ccccc3)CC2)c2c(OC)cc(OC)c3c(-c4ccccc4)cc(=O)oc23)cc1 (centres undefined),n,n,n,n,n,n,x
C[C@H]1C2CC(OC(=O)Nc3ccc(C(F)(F)F)cc3)C(C2)[C@H]2CCCCN21 (some centres undefined),n,x,x,x,n,x,x
SMILES,NPR1 activator,Efflux pump inh,H9c2 TAG inh,Bfl-1 A1 inh,GC-B act,HSV augment,H9c2 TAG conf
N=C1C(c2nc3ccccc3s2)=C(O)CN1C1CCC(O)CC1 (centres undefined),n,n,x,n,n,n,x
COc1ccc2sc(-c3ccc(N(C)C)cc3)c(C#CCCO)c2c1,n,n,75.7,n,n,x,86.8
COc1cc(-c2nnc3n2N=C(c2ccccc2)CS3)cc(OC)c1OC,n,n,90,n,n,n,66
CCCCCCCC(=O)Nc1cc(C(=O)NCCC)ccc1N1CCC2(CC1)CC(c1cccc(Br)c1)=NO2,n,x,70.3,n,n,x,61.2
CCOC(=O)N1CCN(C(=O)C[C@H]2C[C@@]3(C(=O)OC)C(=C[C@H](COCc4ccccc4)O[C@@H]3C)N(Cc3ccco3)C2=O)CC1,n,x,x,x,n,x,x
COc1ccc(NC(=O)CN(C)S(=O)(=O)c2ccc(Br)s2)cc1,n,n,x,n,n,x,x
CCOc1cc(CNC(C)(C)C)ccc1OCC(=O)Nc1cccc(C(F)(F)F)c1,n,n,52.1,n,n,n,63.3
CC(C)(C)c1ccc(/C=N/NC(=O)Cc2c[nH]c3ccccc23)cc1,n,n,58,n,n,n,42
CCOc1ccccc1NC(=O)C1CCN(C(=O)NCc2ccccc2)CC1,n,n,63.0,n,n,n,47.0
O=C(NCc1ccco1)O[C@H]1CC[C@@]23CCCN2C(=O)CCC[C@H]3C1,n,x,x,x,n,x,x
CCCCCCSc1ccc([C@H]2N[C@@](CC(C)C)(C(=O)OC)[C@H]3C(=O)N(C)C(=O)[C@@H]23)cc1OC,n,n,64,n,n,x,55
CC(=O)c1cn(CC(=O)Nc2ccccc2F)c2ccccc12,n,n,x,n,n,x,x
CC(=O)CC[C@@H]1CC[C@]2(CCCN(C(=O)C(C)(C)C)C2)O1,n,x,x,x,n,x,x
Cc1ccc(C2=CCN(C)C(=O)N2c2ccc([N+](=O)[O-])cc2)cc1,n,x,x,x,n,x,x
CCCOc1ccc(C(F)(F)F)cc1NC(=O)CN1C(=O)C(=O)N(CC)C1=O,n,n,n,n,n,x,x
O=C(COC(=O)c1cccnc1Nc1ccccc1F)NCCN1C(=O)CSC1=O,n,n,x,n,n,n,x
CC1(c2ccccc2)O[C@@H]2C[C@H]3[C@@H]4CCC5=CC(=O)C=C[C@]5(C)[C@@]4(F)[C@@H](O)C[C@]3(C)[C@]2(C(=O)CO)O1 (some centres undefined),n,n,53.3,n,n,n,55.4
O=C1COc2ccc(C(=O)CSc3nc4ccccc4c(=O)n3-c3ccc(Cl)c(Cl)c3)cc2N1,n,n,61.3,n,n,n,65.9
Cc1ccc(/C=N/NC(=O)c2c(C)nc3ccc(Br)cn23)cc1,n,n,55.6,n,n,x,57.7
Cc1ccccc1NS(=O)(=O)c1ccc(N2CCCC2=O)cc1,n,n,57.9,n,n,n,n
COc1ccc(C=NNC(=O)c2cc(-c3ccc(C)c(C)c3)n[nH]2)cc1OCc1ccccc1,n,x,x,x,n,x,x
COc1cccc(-c2cc(C(=O)Nc3ccncc3)c3ccccc3n2)c1,n,n,n,n,n,x,x
